The record followed here is PubChem BioAssay (NCATS).

Where “and” joins values, the source holds several entries; their conditions need not be identical. Equal values may be shown once. Results filed as inconclusive are left out. Values without a mark were called inactive. Calls of active or inactive are those of the source. Calls come from the whole dose curve; as a rule, active = well fitted curve in either direction with a large enough effect (not every such curve was filed as active); inconclusive = small, poorly fitted or top-dose-only effect, or another doubt; inactive = flat fitted curve, though single readings scatter.
% is set by controls: 0 for no effect and ±100 for the full control effect.

A short description of one experiment: NFAT Signaling Pathway (AID 444). The conditions noted are these: Jurkat NFAT-bla M1, carbachol, beta-lactamase ratio, 5 h; at 17.2 µM (top of the series). From the text:
NCGC Assay Overview: The nuclear factor of activated T cells (NFAT) family of transcription factors has been found primarily in most immune system cells and some other non-immune cells. NFAT plays the immunomodulatory role, primarily in T-cell activation and differentiation. NFAT target genes are also involved in the regulation of apoptosis and differentiation in non-immune cell types. The NFAT sequence was engineered to the upstream of the ?-lactamase reporter gene and transfected into Jurkat cells with co-transfection of muscarinic receptor1 [provided by Invitrogen Corp]. When an extracellular stimulus, such as carbachol, binds to the GPCR M1 receptor, it stimulates a signaling cascade that activates NFAT response element and ?-lactamase expression by phosphorylating the NFAT binding protein. This cell based ?-lactamase reporter gene assay can accurately monitor any changes occurring along the NFAT pathway, and can be used for screening small molecule inhibitor or activator upon activation by carbachol EC50 concentration. A small molecular library were screened in a titration series resulting in AC50s (can be either IC50s or EC50s).
NCGC Assay Protocol Summary: The cells were prepared in RPMI 1640 medium containing 0.1% dialyzed FBS and 25 mM HEPES at 1.6 x 10^6cell/ml. The assay was performed in 1536-well plate format as follows: 5 ul of cell preparation 23 nl of compounds 1ul of carbachol (final concentration 1 uM) Briefly centrifuge the plates and incubate at 37 °C for 5 hours 1 ul of CCF4 dye mixture Incubate the plates at RT for 1 hour Read the plate in EnVision plate reader (Ex= 405nm, and Em1=460nm and Em2=530nm). The %Activity was determined from the ratio of 460nm/530nm. Data normalization and AC50 calculations were accomplished using GeneData software.
Take `NC(=NCc1ccccc1)NC(=O)c1nc(Cl)c(N)nc1N`: the activity change, negative = inhibition was -15.5%.
Same read-out and setting: as for `Nc1ccc(S(N)(=O)=O)cc1`, the figure is -0.0158%; as for `CCc1nc(N)nc(N)c1-c1ccc(Cl)cc1`, -6.33% and 6.33%.
On the same count and under the same terms, as for `O=C(O)c1cccnc1Nc1cccc(C(F)(F)F)c1`, the figure is -16.9% and -24.7%; as for `NNc1nncc2ccccc12`, -29.1%.
On to `c1ccc2[nH]c(-c3cscn3)nc2c1`, for which the activity change, negative = inhibition is -19.5% and -28.1%.
On the same count and under the same terms, as for `O=c1c(O)c(-c2ccc(O)cc2O)oc2cc(O)cc(O)c12`, the figure is 10%.
Take `NS(=O)(=O)c1cc(C(=O)O)c(NCc2ccco2)cc1Cl`: the activity change, negative = inhibition is -8.48%.
`Cc1ccc(C)c(OCCCC(C)(C)C(=O)O)c1`: the activity change, negative = inhibition was 0.602% and 17.8%.
Regarding `Cc1c(OCC(F)(F)F)ccnc1CS(=O)c1nc2ccccc2[nH]1` (stereo not given), the activity change, negative = inhibition was -20.4% and -11.1%.
The same measure, in the same setting: as for `O=c1c(O)c(-c2cc(O)c(O)c(O)c2)oc2cc(O)cc(O)c12`, the figure is -3.39%; as for `CN1C(C(=O)Nc2ccccn2)=C(O)c2sccc2S1(=O)=O`, 9.83%; as for `Nc1nc(Cl)nc2c1ncn2[C@H]1C[C@H](O)[C@@H](CO)O1`, 16.6% and 27.4%.
Consider `O=C(NCC1CCCCN1)c1cc(OCC(F)(F)F)ccc1OCC(F)(F)F` (stereo not given), for which the activity change, negative = inhibition was -8.46%.
Take `Oc1ccc(OCc2ccccc2)cc1`: the activity change, negative = inhibition is -7.24%.
The same measure, in the same setting: to `COc1c2occc2cc2ccc(=O)oc12` belongs 0.388%; to `N=C(N=C(N)N)N1CCOCC1`, -6.61%.
For the molecule `COc1ccc2cc([C@H](C)C(=O)O)ccc2c1`, the activity change, negative = inhibition is -15.8% and 6.69% and 9.43%.
Same read-out and setting: as for `Nc1cc(C(Cl)=C(Cl)Cl)c(S(N)(=O)=O)cc1S(N)(=O)=O`, the figure is -0.14%; as for `CC1Cc2ccccc2N1NC(=O)c1ccc(Cl)c(S(N)(=O)=O)c1` (stereo not given), 6.17%.
The same measure, in the same setting: to `CCCc1cc(=O)[nH]c(=S)[nH]1` belongs -2.4% and 6.45%; to `CC(C)[N+]1(C)[C@@H]2CC[C@H]1CC(OC(=O)C(CO)c1ccccc1)C2` (stereo not given in full), -79.9% (active).
As for `CC1(C)NC(=O)N(c2ccc([N+](=O)[O-])c(C(F)(F)F)c2)C1=O`, the activity change, negative = inhibition was -3.85%.
As to `CCC1=C(C)CN(C(=O)NCCc2ccc(S(=O)(=O)NC(=O)NC3CCC(C)CC3)cc2)C1=O` (stereo not given), the activity change, negative = inhibition is 4.19%.

The same experiment, now with this note: Jurkat NFAT-bla M1, carbachol, beta-lactamase ratio, 5 h; at 38 µM (top of the series).
On to `NC(=NCc1ccccc1)NC(=O)c1nc(Cl)c(N)nc1N`, for which the activity change, negative = inhibition is -27.8%.
Still for that read-out and setting: as for `O=C(O)c1cccnc1Nc1cccc(C(F)(F)F)c1`, the figure is 5.69%; as for `NNc1nncc2ccccc12`, 8.48%.
With `O=c1c(O)c(-c2ccc(O)cc2O)oc2cc(O)cc(O)c12`, the activity change, negative = inhibition was 2.93%.
Take `Nc1nc(OCc2ccccc2)c2[nH]cnc2n1`: the activity change, negative = inhibition is -5.61%.
For `CNC[C@H](O)c1ccc(O)c(O)c1`, the activity change, negative = inhibition was 1.71% and -6.16%.
As to `Cc1c(OCC(F)(F)F)ccnc1CS(=O)c1nc2ccccc2[nH]1` (stereo not given), the activity change, negative = inhibition was 0.241%.
As to `O=c1c(O)c(-c2cc(O)c(O)c(O)c2)oc2cc(O)cc(O)c12`, the activity change, negative = inhibition was 11.8%.
With `O=C(CCc1ccc(O)cc1)c1c(O)cc(O)cc1O`, the activity change, negative = inhibition is 9.49%.
In the case of `COc1ccc2cc([C@H](C)C(=O)O)ccc2c1`, the activity change, negative = inhibition was 0.0959%.
Same read-out and setting: as for `O=C1NC(=O)C(c2ccccc2[N+](=O)[O-])=C1Nc1ccc(O)c(Cl)c1`, the figure is -15.2%; as for `CC1(C)NC(=O)N(c2ccc([N+](=O)[O-])c(C(F)(F)F)c2)C1=O`, 1.13%; as for `O=c1cc(N2CCOCC2)oc2c(-c3ccccc3)cccc12`, -14.3%.
Consider `Cc1cc(O)c2c(c1)C(=O)c1cc(O)cc(O)c1C2=O`, for which the activity change, negative = inhibition is 7.8%.
As for `O=C1c2ccccc2-c2n[nH]c3cccc1c23`, the activity change, negative = inhibition is 6.14%.
As for `Cc1cccc(C#Cc2ccccc2)n1`, the activity change, negative = inhibition was -6.27%.
